Test results published in PubChem BioAssay (Tox21).
Where “and” joins values, the source holds several entries; their conditions need not be identical. Equal values may be shown once. Calls of active or inactive are those of the source. Unless noted, calls follow the shape of the dose curve; as a rule, active = well fitted curve in the direction sought with a large enough effect in the repeat runs; inconclusive = weak or mixed curves; inactive = no such curve, though single readings can be large; an effect the other way counts as inactive or inconclusive.

How the values were obtained:
[1] = test system: thyroid hormone receptor (rat, GH3 cells); assay: qHTS assay to identify small molecule agonists of the thyroid receptor (TR) signaling pathway (AID 743066; calls by dose curve)
[2] = qHTS assay to identify small molecule antagonists of the estrogen receptor alpha (ER-alpha) signaling pathway - cell viability counter screen (AID 743074; calls by dose curve; also: nearly all actives have a fitted effect of over 45% in size)
[3] = molecular target: Estrogen receptor (Homo sapiens) (UniProt P03372); assay: qHTS assay to identify small molecule agonists of the estrogen receptor alpha (ER-alpha) signaling pathway (AID 743075; calls by dose curve)
Sequence of Estrogen receptor (Homo sapiens) (P03372 whole entry, looked up): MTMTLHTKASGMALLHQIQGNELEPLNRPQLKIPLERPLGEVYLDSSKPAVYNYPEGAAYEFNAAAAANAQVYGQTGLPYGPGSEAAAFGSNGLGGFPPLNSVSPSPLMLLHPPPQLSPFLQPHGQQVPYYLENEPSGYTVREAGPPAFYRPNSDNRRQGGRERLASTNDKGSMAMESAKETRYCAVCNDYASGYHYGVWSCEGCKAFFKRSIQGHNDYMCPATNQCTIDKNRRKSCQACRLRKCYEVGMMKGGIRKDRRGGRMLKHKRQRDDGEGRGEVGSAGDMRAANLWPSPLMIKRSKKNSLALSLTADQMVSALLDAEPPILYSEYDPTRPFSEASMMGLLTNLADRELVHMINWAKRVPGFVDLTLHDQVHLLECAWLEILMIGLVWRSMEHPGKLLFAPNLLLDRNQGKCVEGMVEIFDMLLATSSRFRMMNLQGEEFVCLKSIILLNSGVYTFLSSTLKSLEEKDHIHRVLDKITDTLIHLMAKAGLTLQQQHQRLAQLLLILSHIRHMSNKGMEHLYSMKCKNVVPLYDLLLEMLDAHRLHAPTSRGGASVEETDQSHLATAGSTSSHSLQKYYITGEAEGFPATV

[4] = qHTS assay to identify small molecule antagonists of the estrogen receptor alpha (ER-alpha) signaling pathway using the BG1 cell line (AID 743080; calls by dose curve;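 also: BG1 cells stimulated with 17beta-estradiol alongside compound; nearly all actives have a fitted effect of over 25% in size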; also: potency is read from the fitted curve at half-maximal effect)
Procedure, shortened: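 Quantitative HTS on the Tox21 10K library: BG1 cells with endogenous ER-alpha and ERE-luciferase reporter, 17beta-estradiol stimulation, 21.5 h compound exposure, luminescence endpoint with parallel fluorescence cytotoxicity counter-read.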

[5] = qHTS assay to identify small molecule antagonists of the estrogen receptor alpha (ER-alpha) signaling pathway using the BG1 cell line - cell viability counter screen (AID 743081);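 also: compound given together with 17beta-estradiol as the ER stimulus; series mostly up to about 70 µM; nearly all actives have a fitted effect of over 45% in size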
[6] = qHTS assay to identify aromatase inhibitors - cell viability counter screen (AID 743084);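 also: cells stimulated with testosterone during compound exposure; nearly all actives have a fitted effect of over 55% in size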
[7] = qHTS assay to identify small molecule that activate the aryl hydrocarbon receptor (AhR) signaling pathway - cell viability counter screen (AID 743086);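 also: HepG2 liver cells carrying the AhR DRE luciferase reporter; series mostly up to about 70 µM; nearly all actives have a fitted effect of over 45% in size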
Procedure, shortened: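 HepG2-AhR-luc (HG2L7.5c1) cells, 4000/well, were preincubated 5 h at 37C, exposed to compound in qHTS format for 24 hr at 37C, then given CellTiter-Fluor for 30 min; viability was read as fluorescence in the reporter wells.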

[8] = molecular target: Peroxisome proliferator-activated receptor gamma (Homo sapiens) (UniProt P37231); assay: qHTS assay to identify small molecule agonists of the peroxisome proliferator-activated receptor gamma (PPARg) signaling pathway (AID 743094; active = well fitted activation curve with a large enough effect in the signal ratio in the repeat runs, not every such curve was filed as active; inconclusive = weak or mixed curves, or effect the other way; inactive = no such curve, though single readings can be large or run the other way; the % refers to the signal ratio)
Sequence of Peroxisome proliferator-activated receptor gamma (Homo sapiens) (P37231 whole entry, looked up): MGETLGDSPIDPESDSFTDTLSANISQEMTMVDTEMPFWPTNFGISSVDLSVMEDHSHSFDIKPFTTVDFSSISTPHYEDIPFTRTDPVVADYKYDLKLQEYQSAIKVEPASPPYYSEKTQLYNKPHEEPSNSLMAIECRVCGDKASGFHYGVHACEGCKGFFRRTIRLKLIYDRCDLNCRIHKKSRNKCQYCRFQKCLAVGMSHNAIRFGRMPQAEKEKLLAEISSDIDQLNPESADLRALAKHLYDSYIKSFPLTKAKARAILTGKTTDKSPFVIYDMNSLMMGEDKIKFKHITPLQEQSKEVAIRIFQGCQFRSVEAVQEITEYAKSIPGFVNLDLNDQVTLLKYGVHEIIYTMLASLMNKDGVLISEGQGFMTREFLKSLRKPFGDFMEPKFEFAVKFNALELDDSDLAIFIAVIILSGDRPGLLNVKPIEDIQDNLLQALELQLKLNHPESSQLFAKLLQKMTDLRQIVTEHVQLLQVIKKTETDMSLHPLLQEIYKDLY
Procedure, shortened: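 Reporter activation was scored by fluorescence of cleaved LiveBLAzer B/G substrate (1 h, room temperature) in PPARg-bla HEK293H cells previously treated 17 h at 37C with DMSO-dissolved compounds.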

[9] = molecular target: Peroxisome proliferator-activated receptor gamma (Homo sapiens) (UniProt P37231); assay: qHTS assay to identify small molecule antagonists of the peroxisome proliferator-activated receptor gamma (PPARg) signaling pathway (AID 743191; calls by dose curve; also: series mostly up to about 63 µM; nearly all actives have a fitted effect of over 30% in size)
Procedure, shortened: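 GeneBLAzer PPARg UAS-bla HEK293H cells carrying a UAS-driven beta-lactamase reporter were plated at 3000 cells/well, preincubated 5 h at 37C, then given compound for 17 h at 37C; LiveBLAzer B/G FRET substrate was read after 1 h at room temperature.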

[10] = qHTS assay to identify small molecule antagonists of the peroxisome proliferator-activated receptor gamma (PPARg) signaling pathway - cell viability counter screen (AID 743194); also: nearly all actives have a fitted effect of over 55% in size; also: potency is read from the fitted curve at half-maximal effect
Procedure, shortened: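 PPARg-UAS-bla HEK293H cells were plated, rested 5 h at 37 C, then treated with compounds plus rosiglitazone (50 nM final) for 17 h at 37 C; viability was then read by CellTiter-Glo luminescence after 30 min at room temperature.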

[11] = qHTS assay for small molecule activators of the heat shock response signaling pathway - cell viability counter screen (AID 743209); also: nearly all actives have a fitted effect of over 50% in size; also: potency is read from the fitted curve at half-maximal effect
Procedure, shortened: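 Viability of HSE-bla HeLa cells is measured with CellTiter-Glo in the wells already used for the reporter read. Compound exposure lasts 5 h at 37 C, and luminescence is read after 30 min at room temperature.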

[12] = qHTS assay for small molecule activators of the heat shock response signaling pathway (AID 743210; active = well fitted activation curve with a large enough effect in the signal ratio in the repeat runs, with a control signal flat, not every such curve was filed as active; inconclusive = weak or mixed curves; the % refers to the signal ratio;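 also: HeLa cells with beta-lactamase reporter driven by heat shock elements; series mostly up to about 63 µM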)
Procedure, shortened: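 Activation of heat shock element-controlled beta-lactamase expression is measured in HeLa cells by LiveBLAzer FRET fluorescence, with compound exposure lasting 5 h at 37 C and substrate loading 2.5 h at room temperature.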

[13] = molecular target: Aromatase (Homo sapiens) (UniProt P11511); assay: qHTS assay to identify aromatase inhibitors (AID 743083); also: nearly all actives have a fitted effect of over 55% in size; also: potency is read from the fitted curve at half-maximal effect
Sequence of Aromatase (Homo sapiens) (P11511 whole entry, looked up): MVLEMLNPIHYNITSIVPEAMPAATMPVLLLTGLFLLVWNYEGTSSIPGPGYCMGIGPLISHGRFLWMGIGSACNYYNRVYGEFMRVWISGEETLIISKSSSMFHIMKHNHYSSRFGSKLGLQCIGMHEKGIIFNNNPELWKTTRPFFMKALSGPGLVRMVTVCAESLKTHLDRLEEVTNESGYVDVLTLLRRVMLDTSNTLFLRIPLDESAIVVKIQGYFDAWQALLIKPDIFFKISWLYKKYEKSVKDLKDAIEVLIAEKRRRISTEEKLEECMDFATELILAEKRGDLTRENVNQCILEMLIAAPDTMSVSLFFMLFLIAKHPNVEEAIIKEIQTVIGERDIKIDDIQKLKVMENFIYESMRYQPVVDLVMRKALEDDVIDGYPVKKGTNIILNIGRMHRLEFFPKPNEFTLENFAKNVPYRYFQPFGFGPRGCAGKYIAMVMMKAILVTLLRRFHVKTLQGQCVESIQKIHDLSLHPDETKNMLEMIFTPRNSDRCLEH

[14] = molecular target: Estrogen receptor (Homo sapiens) (UniProt P03372); assay: qHTS assay to identify small molecule antagonists of the estrogen receptor alpha (ER-alpha) signaling pathway (AID 743069; active = well fitted curve in the direction sought with a large enough effect in the signal ratio in the repeat runs, not every such curve was filed as active; inconclusive = weak or mixed curves, or effect the other way; inactive = no such curve, though single readings can be large or run the other way; the % refers to the signal ratio; also: potency is read from the fitted curve at half-maximal effect)
Procedure, shortened: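 Screening used a UAS-driven beta-lactamase reporter integrated into HEK293 cells expressing ER-alpha, stimulated with 17beta-estradiol alongside test compounds over 18 hr at 37C; signal came from LiveBLAzer B/G FRET fluorescence.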

[15] = molecular target: Estrogen receptor (Homo sapiens) (UniProt P03372); assay: qHTS assay to identify small molecule agonists of the estrogen receptor alpha (ER-alpha) signaling pathway using the BG1 cell line (AID 743079); also: nearly all actives have a fitted effect of over 20% in size; also: potency is read from the fitted curve at half-maximal effect
[16] = qHTS assay for small molecule agonists of the antioxidant response element (ARE) signaling pathway - cell viability counter screen (AID 743203; calls by dose curve; also: nearly all actives have a fitted effect of over 55% in size; also: potency is read from the fitted curve at half-maximal effect)
Procedure, shortened: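 Viability counter screen: stably transfected ARE-bla HepG2 line, 16 hrs compound exposure at 37C/5% CO2, ATP-based CellTiter-Glo luminescence measured in the reporter wells.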

[17] = molecular target: Aryl hydrocarbon receptor (Homo sapiens) (UniProt P35869); assay: qHTS assay to identify small molecule that activate the aryl hydrocarbon receptor (AhR) signaling pathway (AID 743085); also: nearly all actives have a fitted effect of over 15% in size; also: potency is read from the fitted curve at half-maximal effect;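 as to activation: HG2L7.5c1 human HepG2 liver cells with stably integrated DRE-driven firefly reporter; series mostly up to about 70 µM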
Sequence of Aryl hydrocarbon receptor (Homo sapiens) (P35869 whole entry, looked up): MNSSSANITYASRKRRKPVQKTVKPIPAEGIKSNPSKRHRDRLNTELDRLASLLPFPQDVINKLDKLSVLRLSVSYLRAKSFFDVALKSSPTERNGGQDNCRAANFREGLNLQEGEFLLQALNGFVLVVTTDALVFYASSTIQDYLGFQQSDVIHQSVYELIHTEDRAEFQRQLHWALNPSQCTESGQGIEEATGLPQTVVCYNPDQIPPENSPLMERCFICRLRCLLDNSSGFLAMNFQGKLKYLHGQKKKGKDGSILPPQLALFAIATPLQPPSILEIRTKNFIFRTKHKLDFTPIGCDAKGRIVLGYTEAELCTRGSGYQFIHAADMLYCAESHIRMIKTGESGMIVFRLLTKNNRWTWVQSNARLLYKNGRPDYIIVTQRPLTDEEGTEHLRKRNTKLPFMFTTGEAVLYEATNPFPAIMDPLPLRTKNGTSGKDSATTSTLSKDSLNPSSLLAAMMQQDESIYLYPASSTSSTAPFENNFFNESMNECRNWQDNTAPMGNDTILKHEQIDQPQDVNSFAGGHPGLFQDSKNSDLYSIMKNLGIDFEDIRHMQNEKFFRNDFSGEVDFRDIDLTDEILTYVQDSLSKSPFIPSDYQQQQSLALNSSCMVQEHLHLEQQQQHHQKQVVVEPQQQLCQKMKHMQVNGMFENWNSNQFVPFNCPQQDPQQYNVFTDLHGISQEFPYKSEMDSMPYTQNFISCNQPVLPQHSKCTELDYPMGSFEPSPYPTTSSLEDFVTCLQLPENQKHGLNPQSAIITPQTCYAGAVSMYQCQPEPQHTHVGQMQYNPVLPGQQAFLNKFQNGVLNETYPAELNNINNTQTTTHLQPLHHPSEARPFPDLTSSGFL
Procedure, shortened: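 Cell line HG2L7.5c1 (human hepatoma, 20× DRE-luc). Plated, 5 h 37C, compound/DMSO added, 24 h 37C. CellTiter-Fluor 30 min 37C → fluorescence; then ONE-Glo 30 min RT → luminescence.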

[18] = qHTS assay to identify small molecule antagonists of the thyroid receptor (TR) signaling pathway (AID 743065); also: nearly all actives have a fitted effect of over 55% in size; also: potency is read from the fitted curve at half-maximal effect
Procedure, shortened: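 GH3.TRE-Luc rat pituitary cells carrying two TR response elements driving luciferase were plated for 4 h, given compound plus 1 nM T3 (final), and incubated 23.5 h at 37 C. ONE-Glo luminescence measured reporter inhibition; CellTiter-Fluor fluorescence tracked cytotoxicity.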

[19] = qHTS assay for small molecule agonists of the antioxidant response element (ARE) signaling pathway (AID 743202; active = well fitted activation curve with a large enough effect in the signal ratio in the repeat runs, not every such curve was filed as active; inconclusive = weak or mixed curves, or effect the other way; inactive = no such curve, though single readings can be large or run the other way; the % refers to the signal ratio)
Procedure, shortened: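 Steps: seed ARE-bla HepG2 cells (2,000/well); incubate 5 h at 37 C; add compounds by pin tool; incubate 16 h at 37 C; add FRET substrate; read fluorescence after 2 h at RT.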

Measured: Potency

Oc1ccc(Cl)cc1C1CCCC1
not listed: [13] | [14] | [15] | [16] | [17] | [18] | [19]
inactive: all other assays above

COc1cc2c(cc1OC)[C@@H](Cc1cc(OC)c(OC)c(OC)c1)[N+](C)(CCCOC(=O)CC/C=C/CCC(=O)OCCC[N+]1(C)CCc3cc(OC)c(OC)cc3[C@H]1Cc1cc(OC)c(OC)c(OC)c1)CC2 (some centres not stated)
inactive: [2] | [5] | [13] | [6] | [7]

Cc1ccc2nc(-c3ccc(N)cc3)sc2c1S(=O)(=O)O
inactive: [1] | [14] | [3] | [5] | [13] | [7] | [10] | [16] | [11]
active: [15] 7.58 µM

COc1ccc(/C=N/NC(=O)c2ccncc2)c(C(=O)O)c1OC
not listed: [9] | [10] | [11] | [12] | [16] | [17] | [18] | [19]
inactive: all other assays above

CCN(CC)CCNC(=O)c1ccc(NS(C)(=O)=O)cc1
inactive: [13] | [6] | [17] | [7] | [8]

CCCCCCCCCCCCN1CCCC1=O
active: [10] 54.9 µM | [16] 61.1 µM | [11] 21.9 µM
inactive: [1] | [5] | [13] | [6] | [7] | [8]

CS(=O)(=O)c1ccc([C@@H](CC2CCCC2)C(=O)Nc2cnccn2)cc1Cl
inactive: [1] | [13] | [17]

CC(O)(c1ccc(Cl)cc1)c1ccc(Cl)cc1
active: [13] 61.1 µM
inactive: [1] | [2] | [3] | [15] | [5] | [17] | [7] | [10] | [11] | [12]

CC1=C(/C=C/C(C)=C/C=C/C(C)=C\C(=O)O)C(C)(C)CCC1
inactive: [13] | [17]
active: [18] 68.8 µM | [4] 244 nM | [11] 55.1 µM

O=C(O)[C@@H]1C[C@H](CP(=O)(O)O)CCN1
not listed: [1] | [9] | [10] | [11] | [12] | [16] | [18] | [19]
inactive: all other assays above

O=C(O)c1cc2cc(Cc3cccnc3)ccc2o1
inactive: [1] | [14] | [2] | [4] | [5] | [13] | [6] | [17] | [7] | [8]
active: [15] 18.8 µM

CN(C/C=C/c1ccccc1)Cc1cccc2ccccc12
not listed: [9] | [18]
inactive: all other assays above

CCCCCCCCCCCCCCCCCCOCC(COP(=O)([O-])OCC[N+](C)(C)C)OC (configuration not stated)
not listed: [9] | [10] | [11] | [12] | [16] | [17] | [18] | [19]
inactive: all other assays above

C=CC[N@@+]12CC[C@@]34c5ccccc5N5/C=C6/[C@H]7C[C@H]8[C@@]9(CC[N@@+]8(CC=C)C/C7=C/CO)c7ccccc7N(/C=C(/[C@@H](C[C@@H]31)/C(=C\CO)C2)[C@H]54)[C@@H]69
inactive: [18] | [1] | [2] | [13] | [6] | [17] | [7] | [8]

CO/N=C(\C(=O)N[C@@H]1C(=O)N2C(C(=O)O)=C(CSc3cnns3)CS[C@H]12)c1csc(N)n1
not listed: [1] | [9] | [10] | [11] | [12] | [16] | [18] | [19]
inactive: all other assays above

COc1ccc2ccccc2c1
inactive: [18] | [1] | [13]

O=C1CCCCCCCCCCCCCC1
not listed: [6] | [8] | [9] | [11] | [13] | [17] | [18]
inactive: all other assays above

c1ccc(-c2ccc(C(c3ccccc3)n3ccnc3)cc2)cc1 (configuration not stated)
inactive: [2] | [15] | [4] | [5] | [6] | [7] | [8]
active: [13] 0.75 µM | [17] 1.06 µM

N=C(N)c1ccc(/C=C/c2ccc(C(=N)N)cc2O)cc1
not listed: [9] | [10] | [11] | [12] | [16] | [17] | [18] | [19]
inactive: all other assays above

O=C(O)C[C@H](O)C[C@H](O)/C=C/c1c(C2CC2)nc2ccccc2c1-c1ccc(F)cc1
inactive: [1] | [2] | [15] | [5] | [6] | [7] | [8]

CC[N+](CC)(CC)CCC(O)(c1ccccc1)C1CCCCC1 (configuration not stated)
inactive: [2] | [13] | [6] | [17] | [7] | [8]

CO[C@H](C(=O)[C@@H](O)[C@@H](C)O)C1Cc2cc3cc(O[C@H]4C[C@@H](O[C@H]5C[C@@H](O)[C@H](O)[C@@H](C)O5)[C@@H](O)[C@@H](C)O4)c(C)c(O)c3c(O)c2C(=O)[C@H]1O[C@H]1C[C@@H](O[C@H]2C[C@@H](O[C@H]3C[C@](C)(O)[C@H](O)[C@@H](C)O3)[C@H](O)[C@@H](C)O2)[C@H](O)[C@@H](C)O1 (some centres not stated)
active: [18] 335 nM and 237 nM | [14] 301 nM [inconclusive] and 190 nM [inconclusive] | [4] 266 nM and 335 nM | [13] 841 nM and 668 nM | [17] 0.237 µM
inactive: [2] | [3] | [5] | [6]

CN1[C@@H](CC(=O)c2ccccc2)CCC[C@H]1C[C@H](O)c1ccccc1
inactive: [1] | [14] | [2] | [3] | [15] | [4] | [13] | [17] | [7] | [8]

CC[C@H](C)C(=O)O[C@H]1CCC=C2C=C[C@H](C)[C@H](CC[C@@H]3C[C@@H](O)CC(=O)O3)[C@H]21
inactive: [1] | [2] | [3] | [15] | [5] | [6] | [7] | [8]

CC(=O)N(C)C
inactive: [18] | [17]

CN(C)CCC(O)(c1ccccc1)c1ccccc1Cl (configuration not stated)
inactive: [1] | [14] | [2] | [3] | [15] | [4] | [13] | [6] | [8]

Cc1cn([C@H]2C[C@H](O)[C@@H](CO)O2)c(=O)[nH]c1=O
not listed: [1] | [9] | [10] | [11] | [12] | [16] | [18] | [19]
inactive: all other assays above
